# Unmarked numbers belong to inactive results.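 Rule for the calls: active = GFP response above 150% of the DMSO control; inconclusive = Under 70 cell events counted for a yeast strain; inactive = the rest.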
# Experiment: yeast TOR pathway CIT2-GFP reporter retest – flow cytometry, third cherry pick, single plex, confirmation (AID 504340);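 note: median GFP fluorescence over all cells with no mother versus daughter split; sample signal as a ratio to the plate DMSO mean so 100% equals DMSO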
# Conditions: S. cerevisiae CIT2-GFP strain, 3 h, at 10 µM, active compounds read high
row,Structure (SMILES),GFP response vs DMSO [%]
1,CN(C)C(=O)Oc1ccnc2cc(Cl)ccc12,106
2,CN1CCN(c2ncnc3ccc(Br)cc23)CC1,103
3,C/C(O)=C(\C#N)C(=O)Nc1cc(Br)ccc1Br,116
4,CCN1CCN(c2ncnc3ccc(Br)cc23)CC1,109
5,CN(C)C(=O)Oc1ccc(Cl)c2cccnc12,104
6,Cc1ccc2c(c1N)C(=O)c1ccccc1C2=O,109

# Reference: PubChem BioAssay AID504340 (NMMLSC, 2011)
